# Screening data as filed in PubChem BioAssay.
# SMN2 splice enh: increases expression of the SMN2 splice variant; HEK293 SMN2-luciferase splicing reporter, luminescence, 30-36 h; Potency, µM (top dose mostly 46.1 µM), usual class: activators; 2.8% of 210,000 active; AID 1458; note: nearly all actives have a fitted effect of over 55% in size
#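 HEK293 cells carry an SMN2 […]–luciferase reporter in which exon 7 inclusion puts luciferase in frame. Cells were plated 10-12 h before compound addition, then incubated 30-36 h at 37C. ONE-Glo luminescence was read; sodium butyrate at 4.5 mM final served as control.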
# Rab9 promoter act: activators of Rab9 promoter. Huh7 Rab9 promoter-luciferase reporter, luminescence, 24 h. Potency, µM (titrated, usually from 9.22 µM), actives largely listed as activators. 2.8% of 320,000 active; note: nearly all actives have a fitted effect of over 60% in size
#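 Cells were plated at 1500 per well in reduced-serum medium with 10% FBS and left 2 h. Compound in DMSO was then added for 24 h at 37 °C. Reporter signal was read by luminescence after 10 min with luciferase detection reagent.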
# ELG1 genotox: inducers of genotoxicity in HEK293T ELG1-luciferase cells; 1.3% of 330,000 active; AID 504466; Potency, µM (titrated, usually from 46 µM), usual class: activators; HEK293T ELG1-luciferase reporter, luminescence, 16 h; note: nearly all actives have a fitted effect of over 60% in size
#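 Cells (2,000/well) expressing the ELG1-luciferase fusion are dosed by pin tool and kept 16 hr at 37 °C, 5% CO2. Signal comes from ONE-Glo luciferase reagent after 30 min at room temperature.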
# FLuc counter: firefly luciferase modulation, counter-screen for miR-21 project | purified FLuc, Km substrates, luminescence inhibition | Potency, µM (highest dose often 57.5 µM), usual class: inhibitors | 6.9% of 360,000 active; note: nearly all actives have a fitted effect of over 55% in size
# Target sequence (P08659 whole entry, looked up): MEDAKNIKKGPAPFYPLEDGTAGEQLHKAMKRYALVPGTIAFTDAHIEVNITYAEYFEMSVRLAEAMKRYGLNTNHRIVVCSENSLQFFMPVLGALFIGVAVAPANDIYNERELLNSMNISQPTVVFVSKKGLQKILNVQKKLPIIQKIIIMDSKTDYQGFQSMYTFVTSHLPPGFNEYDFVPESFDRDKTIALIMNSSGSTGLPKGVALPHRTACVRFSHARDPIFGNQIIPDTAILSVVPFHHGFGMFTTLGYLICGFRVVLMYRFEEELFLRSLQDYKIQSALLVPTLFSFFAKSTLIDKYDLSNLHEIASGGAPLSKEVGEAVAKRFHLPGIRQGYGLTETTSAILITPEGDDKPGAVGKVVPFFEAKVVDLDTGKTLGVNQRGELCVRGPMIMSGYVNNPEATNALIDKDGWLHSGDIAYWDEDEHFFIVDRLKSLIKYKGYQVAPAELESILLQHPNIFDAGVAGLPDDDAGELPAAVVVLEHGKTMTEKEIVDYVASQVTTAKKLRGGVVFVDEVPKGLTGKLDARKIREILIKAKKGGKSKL
#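 Purified P. pyralis luciferase, 10 nM final, with Km-level 10 uM D-luciferin and 10 uM ATP in 50 mM Tris acetate pH 7.5, 10 mM Mg acetate, 0.01% Tween-20, 0.05% BSA; 6-point qHTS titration about 60 µM downward; luminescence read.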
# NPC1 prom act: activators of NPC1 promoter. 2.4% of 320,000 active. Huh7 NPC1 promoter luciferase reporter, 24 h. Potency, µM (titrated, usually from 9.22 µM), most hits filed as activators; note: nearly all actives have a fitted effect of over 60% in size
#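 Luminescence read-out of NPC1 promoter-driven luciferase in stably transfected Huh7 cells; compounds delivered in DMSO and left 24 h at 37C, 5% CO2, qHTS titration format.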
# ELG1 repair inh: inhibitors of ELG1-dependent DNA repair in HEK293T cells; HEK293T ELG1-luciferase reporter, luminescence, 16 h; DNA damage induced by 5-fluorouridine; Potency, µM (top dose mostly 46.1 µM), hits mostly inhibitors; 2.3% of 330,000 active; AID 504467; note: nearly all actives have a fitted effect of over 55% in size
#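 Step one: seed 2,000 cells per well. Step two: pin-transfer compound or DMSO alongside 5-fluorouridine. Step three: incubate 16 hr, 37 °C, 5% CO2. Step four: add ONE-Glo, wait 30 min, read luminescence.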
# A number is an active result; i = inactive; ? = inconclusive; nt = not tested or not shown; [ ] = dose if it differs, or a comment. Most compounds without a hit are left out; they make up all but 9.3% or so of the library. Calls come from the whole dose curve; as a rule, active = well fitted curve in the direction sought with a large enough effect; inconclusive = small, poorly fitted or top-dose-only effect, or another doubt; inactive = no such curve, though single readings can be large; an effect the other way counts as inactive or inconclusive.
SMILES,SMN2 splice enh,Rab9 promoter act,ELG1 genotox,FLuc counter,NPC1 prom act,ELG1 repair inh
Cc1cc(Cl)cc2sc(NC(=O)c3ccco3)nc12,nt,2.24µM,2.91µM,9.53µM,?,?
CCCC(=O)NC(c1ccccc1)c1ccc2cccnc2c1O (configuration not stated),nt,i,i,i,i,?
Cc1cccnc1NC(=O)Cn1nc(-c2ccccc2)oc1=S,3.16µM,1.26µM,?,i,3.16µM,?
CSc1nc2ccc(NC(=O)c3ccc(=O)[nH]c3)cc2s1,nt,i,i,?,i,i
CC(=O)N1N=C(c2cccs2)CC1c1ccco1 (configuration not stated),nt,i,i,i,i,i
O=C(NC(=S)Nc1cc(-c2nc3ccccc3[nH]2)ccc1Cl)c1ccc2c(c1)OCO2,i,i,i,6.75µM,i,?
COc1ccc(OCCSc2nc(N)cc(=O)[nH]2)cc1,nt,i,i,i,i,i
Cc1cc2c(C)nc(Cc3ccccc3)nc2o1,i,i,i,i,i,18µM
CC(C)(C)NC(=O)CN(C(=O)CCC(=O)Nc1nccs1)c1ccc(F)c(Cl)c1,nt,i[1.84 µM],i,i,i,i
CCOc1ccc(NC(=O)NC(C)CC)cc1 (configuration not stated),i,i,i,?,i,?
CC(C)(C)C(=O)C(Cl)C(=O)Nc1ccccc1 (configuration not stated),nt,i,i,i,i,?
CCOc1ccc(NC(=O)c2ccccc2OCC(=O)c2ccc(C)cc2)cc1,i,i,i,5.4µM,i,i
S=C(NCc1ccc2c(c1)OCO2)Nc1ccc(-c2nc3ccccc3[nH]2)cc1,i,i,i,?,i,?
O=C(CSC(=S)N1CCSCC1)c1ccc(Cl)cc1,16µM,1.6µM,?,3µM,3.2µM,?
COc1ccc(NC(=S)Nc2cc(-c3ccccc3)[nH]n2)cc1Cl,i,i,i,?,i,?
O=C(COc1ccc2ccccc2c1)NC1CC1,i,?,i,17µM,i,?
CC1SCC(=NOCc2ccccc2)CS1 (configuration not stated),nt,?,?,19µM,?,?
O=C1NC(c2ccccc2Br)=N/C1=C\c1ccco1,nt,?,?,0.38µM,i,?
O=C1N=C(N2CCCCC2)S/C1=C\c1ccc(Cl)cc1,nt,i,i,i,i,?
COc1ccc(/C(C)=N\Nc2nc(-c3ccc(Cl)cc3)cc(C(F)(F)F)n2)cc1OC,i,i,i,i,i,8.2µM
CCOC(=O)c1ccc(NC(=O)CC2NCCNC2=O)cc1 (configuration not stated),i,i,i,i,i,i
O=C(O)CCC(=O)N1CCN(c2ccccn2)CC1,i,i,i,i,i,i
CCOc1cc(C(=O)NC(CC(=O)O)c2ccc(OC3CCCC3)cc2)cc(OCC)c1OCC (configuration not stated),nt,i,i,i,i,i
COC(=O)C1CCN(C(=O)C2CCN(C(=O)[C@H](C)NS(=O)(=O)c3ccc(C)cc3)CC2)CC1,nt,i,i,i,i,i
O=c1c2ccc(Cl)cc2nc(-c2ccc([N+](=O)[O-])cc2)n1O,i,i,i,?,i,9.2µM
SMILES,SMN2 splice enh,Rab9 promoter act,ELG1 genotox,FLuc counter,NPC1 prom act,ELG1 repair inh
COC(=O)c1[nH]c2ccccc2c1NC(=O)c1ccccc1[N+](=O)[O-],i,i,i,i,i,i
COc1ccc(NC(=O)c2ccccc2SC)cc1,i,i,?,?,i,?
O=C(CNC(=O)c1cccs1)c1ccc([N+](=O)[O-])cc1,?,2.82µM,?,23.9µM,?,?
CCOC(=O)c1ccc(NC(=O)N2CCc3ccccc3C2)cc1,nt,i,i,?,i,?
CCOc1ccc(CN(C(=O)c2nc(SC)ncc2Cl)C2CCS(=O)(=O)C2)cc1 (configuration not stated),i,nt,nt,i,nt,nt
COc1cc(/C=N/NC(=O)c2cc(-c3ccccc3)nc3ccccc23)cc(OC)c1O,nt,i,i,24µM,i,?
Cc1cc(C(=O)Nc2nc(C)c(C(=O)N(C)C)s2)ccc1[N+](=O)[O-],1.8µM,0.45µM,2.6µM,4.3µM,0.35µM,?
CCOc1ccccc1N1CCN(C(=O)c2ccc(Cl)c(S(=O)(=O)N3CCCCC3)c2)CC1,nt,i,i,i,i,23.1µM
CCOc1ccc(Nc2nc(-c3cccnc3)cs2)cc1,nt,2.2µM,?,?,2.2µM,?
Nc1nonc1-c1noc(N2CCCCC2)n1,i,?,?,19µM,i,?
c1cncc(-c2ccc3ncnc(N4CCNCC4)c3c2)c1,i,nt,nt,nt,nt,nt
CCN1C(=O)c2ccc(C(=O)O)cc2C1=O,i,i,i,i,i,i
CCCNC(=O)C1CCN(c2ccc(S(=O)(=O)N3CCOCC3)cc2Cl)CC1,i,i,i,i,i,?
Cc1cccc(OCc2nnc(SC(C)C(=O)O)n2-c2ccccc2)c1 (configuration not stated),nt,i,i,i,i,?
CS(=O)(=O)N1CCC2(CC1)CN(c1ccccn1)C2,i,nt,nt,nt,nt,nt
Cc1nn(C)c(C)c1NC(=O)COc1ccc(F)cc1Br,nt,nt,i,nt,nt,?
CCOc1cc2[nH]c(=O)n(Cc3ccc(C(=O)N4CCN(c5cccc(Cl)c5)CC4)cc3)c(=O)c2cc1OCC,nt,nt,nt,i,nt,nt
COC(=O)c1sccc1NC(=O)Nc1ccc(OC)cc1,nt,i,?,1.7µM,i,i
O=C(O)c1cccc(NC(=O)c2ccc3c(c2)C(=O)N(c2cccc([N+](=O)[O-])c2)C3=O)c1,nt,i,i,3.8µM,i,i
COc1ccc(Nc2nc(-c3c[nH]c4ccccc34)cs2)cc1,?,i,i,15µM,i,?
CCOC(=O)Cc1csc(NC(=O)COC(=O)/C=C/c2ccc(OC)cc2)n1,nt,nt,i,nt,nt,i
CC(C)(C)c1cc(C(=O)Nc2ccccc2)ccn1,i,i,i,?,i,i
O=C(CN1CCN(C(c2ccccc2)c2ccccc2)CC1)Nc1ccc(N2CCOCC2)cc1,13µM,i,i,i,i,i
COc1cccc2cc(C(=O)Oc3ccccc3)c(=O)oc12,nt,i,i,12µM,i,i
Cc1ccc(C(=O)Nc2ccccc2C(=O)O)cc1S(=O)(=O)N1CCCCCC1,?,nt,nt,0.95µM,nt,nt
CC(=O)Nc1cccc(NC(=O)c2cc(-c3cccnc3)nc3ccc(Cl)cc23)c1,i,i,i,?,i,21µM
O=C(/C=C/c1ccc(O)cc1)c1ccc(O)cc1O,i,i,?,11µM,i,?
O=C(Nc1sc2c(c1C(=O)O)CCC2)c1ccc(F)cc1,i,i,i,17µM,i,i
Cc1ccc(S(=O)(=O)N2CCOCC2)cc1C(=O)Nc1nc(-c2cccnc2)cs1,i,i,i,i,i,11.6µM
